Screening data: PubChem BioAssay, several laboratories
MEKK2 mut-MEK5: signal of MEK5 binding to mutant human MEKK2 PB1 domain. 290,000 compounds, 0.35% hits. percent response, % at 10 µM. bead flow cytometry, Alexa488-MEK5 binding to MEKK2 mutant; in the data active means percent response above about 24%, passing the limit was not always enough
MEKK2 WT-MEK5: raises or lowers MEK5 binding to wildtype human MEKK2 PB1 domain; bead flow cytometry, Alexa488-MEK5 binding to MEKK2 WT; actives lie on both sides; 290,000 compounds, 1.1% hits; binding response (% of control), % at 10 µM; Q9Y2U5; in the data active means binding response below about 67% or above about 130%
MEKK3 PB1 HTS: MEKK3-MEK5 PB1 interaction, increase or decrease; Q99759; bead-based flow cytometry, Alexa488-MEK5 binding to MEKK3; actives lie on both sides; 0 = blocked by unlabeled MEK5, 100 = vehicle; binding response (% of control), % at 10 µM; 290,000 compounds, 1.4% hits;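 active means binding response more than 3 SD above or below the average of its plate-row segment, actives on both sides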;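 further: Alexa488 bead fluorescence after subtracting the streptavidin-only scavenger bead signal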
PREPL inh: inhibitors of human prolyl oligopeptidase-like enzyme PREPL | Q4J6C6 | recombinant PREPL, fluorescence polarization activity-based probe | inhibition, % at 5.96 µM | 320,000 compounds, 0.68% hits | AID 2751;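 further: 0% = enzyme with DMSO and 100% = wells lacking enzyme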
Target sequence (Q4J6C6 whole entry, looked up): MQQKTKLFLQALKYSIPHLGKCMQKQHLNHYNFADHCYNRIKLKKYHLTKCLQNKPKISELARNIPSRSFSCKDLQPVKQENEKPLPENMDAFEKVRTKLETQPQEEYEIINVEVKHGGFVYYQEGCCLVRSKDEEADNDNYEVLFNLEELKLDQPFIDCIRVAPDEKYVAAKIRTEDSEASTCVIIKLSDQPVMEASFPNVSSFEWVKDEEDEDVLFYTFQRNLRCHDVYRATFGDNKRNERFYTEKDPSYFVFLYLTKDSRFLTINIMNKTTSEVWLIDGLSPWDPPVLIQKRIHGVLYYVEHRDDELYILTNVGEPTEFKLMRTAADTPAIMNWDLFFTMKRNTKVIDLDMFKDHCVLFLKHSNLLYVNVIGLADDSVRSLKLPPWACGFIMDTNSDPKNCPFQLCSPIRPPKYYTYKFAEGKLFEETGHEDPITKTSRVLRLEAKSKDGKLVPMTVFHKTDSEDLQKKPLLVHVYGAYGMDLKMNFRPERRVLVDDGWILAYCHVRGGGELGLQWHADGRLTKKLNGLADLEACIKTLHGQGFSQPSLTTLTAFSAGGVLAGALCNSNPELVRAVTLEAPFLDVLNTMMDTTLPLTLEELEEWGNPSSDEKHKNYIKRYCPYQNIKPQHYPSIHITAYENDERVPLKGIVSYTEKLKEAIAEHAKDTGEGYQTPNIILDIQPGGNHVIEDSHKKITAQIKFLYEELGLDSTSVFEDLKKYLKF
UBC13 polyUb: inhibitors of human UBC13 polyubiquitin chain formation. TR-FRET. AID 485273. P61088. inhibition, % at 20 µM. 330,000 compounds, 0.47% hits; in the data active means inhibition above about 45%, passing the limit was not always enough
ATG4B inhibitor: ATG4B (human) cysteine protease inhibition; inhibition, % at 8.33 µM; 340,000 compounds, 0.51% hits; Q9Y4P1; ATG4B cleavage of LC3-PLA2, NBD-HPC fluorescence, 1 h; in the data active means inhibition above about 40%
MEKK2wt confirm: raises or lowers MEK5 binding to wildtype human MEKK2, retest. 5,900 compounds, 2.4% hits. bead flow cytometry, Alexa488-MEK5 binding to MEKK2 WT; actives lie on both sides. binding response (% of control), % at 10 µM. shares compounds with MEKK3 PB1 HTS; in the data active means binding response below about 16% or above about 210%; inactive means in between
MEKK2mut confirm: signal of MEK5 binding to mutant human MEKK2, retest; shares compounds with MEKK3 PB1 HTS; bead flow cytometry, Alexa488-MEK5 binding to MEKK2 mutant; percent response, % at 10 µM; 5,900 compounds, 2% hits; in the data active means percent response mostly above about 71%, no sharp cut-off; inactive means mostly below about 38%;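 further: higher means compound restores mutant binding toward wildtype level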
MEKK3 confirm: confirmation of inhibitors of MEK5 binding to human MEKK3. shares compounds with MEKK3 PB1 HTS. AID 1894. 5,900 compounds, 1.8% hits. bead flow cytometry, Alexa488-MEK5 binding to MEKK3; stronger effect = lower value. binding response (% of control), % at 10 µM;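 active means binding response below 72% of control, or above a set upper limit, though filed actives all read lower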;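 further: 100% = DMSO only wells and 0% = binding blocked by excess unlabeled MEK5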
PREPL inh cf: human PREPL inhibition, confirmation; recombinant PREPL, fluorescence polarization activity probe; shares compounds with PREPL inh; AID 2803; 2,000 compounds, 67% hits; inhibition, % at 5.96 µM;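 further: 0% = protein with DMSO and 100% = wells lacking protein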
Casp3 counter: counter-screen for UBC13 inhibitors: human caspase-3 inhibition. inhibition, % at 20 µM. shares compounds with UBC13 polyUb. AID 488856. 1,400 compounds, 4% hits. Recombinant caspase-3, Caspase-Glo 3/7 luminescence, 60 min;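 active means mean inhibition across replicates above about 26%, limit read from the data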;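 further: plate controls were DMSO with caspase-3 for no effect and DMSO wells lacking enzyme for full effect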
UBC13 conf: human UBC13 polyubiquitin inhibition, confirmed; shares compounds with UBC13 polyUb; UBC13 polyubiquitination, TR-FRET, biochemical; inhibition, % at 10 µM; 1,400 compounds, 68% hits; in the data active means inhibition above about 45%
ATG4B confirm: ATG4B (human) inhibition, single-dose confirmed; shares compounds with ATG4B inhibitor; inhibition, % at 8.33 µM; ATG4B protease fluorescent substrate cleavage assay; 320 compounds, 92% hits; in the data active means inhibition above about 39%
PLA2 counter: inhibits human PLA2, flagging false ATG4B inhibitors; shares compounds with ATG4B inhibitor; purified PLA2, NBD-C6-HPC fluorescence, 45 min; inhibition, % at 8.33 µM; 1,600 compounds, 66% hits; AID 588402; in the data active means inhibition above about 50%
Starred values were filed as active, the others as inactive; i = inactive; nt = no result shown; [ ] = remark or other dose. This is a sample that favours compounds with a hit; in the whole collection about 3.1% have one here. Unless noted, no stated cut-off is given here; in the data, active means inhibition above about 43%; inactive means the rest.

SMILES | MEKK2 mut-MEK5 | MEKK2 WT-MEK5 | MEKK3 PB1 HTS | PREPL inh | UBC13 polyUb | ATG4B inhibitor | PREPL inh cf | others
Cc1ccc(NP(=O)(Oc2ccccc2F)Oc2ccccc2F)cc1 | 2 | 97 | 101 | 6 | 6 | 16 | nt
CC1=NCCc2c1[nH]c1ccccc21 | 24 | 108 | 93 | 57* | 8 | -26 | 27
COc1ccc2c(c1)c(CCN)c(C)n2Cc1ccccc1 | -1 | 106 | 100 | 45* | 15 | -6 | 42
CCC1CCC(C)N(N=O)C1 (stereo unspecified) | nt | nt | nt | nt | nt | 1 | nt
COCCNC(=O)Cn1cc(C(=O)c2ccccc2F)c2ccccc21 | 0 | 98 | 100 | 2 | -1 | -4 | nt
CCOc1cccc(=NC2CCCCC2)c2c(C)n(C)c(C)c12 | 9 | 113 | 106 | 48* | -133 | 12 | 50*
COc1ccc(C(c2ccc(OC)cc2)C(Cl)(Cl)Cl)cc1 | nt | nt | nt | 0 | 3 | 1 | nt
O=c1cc(C(F)(F)F)c2cc3c4c(c2o1)CCCN4CCC3 | 4 | 96 | 103 | 56* | -2 | -6 | 55*
CN1c2ccc([N+](=O)[O-])cc2CC2(C(=O)NC(=O)N(c3ccccc3)C2=O)C1c1ccccc1 (stereo unspecified) | 29 | 94 | 109 | -4 | -21 | -3 | nt
COc1ccc(CC(C)NCCc2ccc(OC)c(OC)c2)cc1 (stereo unspecified) | 11 | 113 | 106 | 8 | -1 | -7 | nt
ClCCN1CCN(c2ccnc3cc(Cl)ccc23)CC1 | 20 | 154* | 107 | 20 | 62* | -6 | nt | MEKK2wt confirm=112;MEKK2mut confirm=9;MEKK3 confirm=104;Casp3 counter=-2;UBC13 conf=90*
C1=C(c2c[nH]c3ccccc23)CCNC1 | 99* | 173* | 107 | 62* | 96* | nt | 63* | MEKK2wt confirm=122;MEKK2mut confirm=8;MEKK3 confirm=105
Cc1cc2c(C(F)(F)F)cc(=O)oc2c2c1NCCC2 | 2 | 104 | 100 | 6 | 2 | -5 | nt
CC1(c2ccccc2)NCCN2C(=O)CSC21 (stereo unspecified) | 2 | 98 | 102 | 3 | -6 | -6 | nt
Cc1ccc(CN2C3CCCC2CC(NC(=S)NCc2ccccc2)C3)cc1 (stereo unspecified) | 62* | 195* | 110 | -47 | 17 | 43* | nt | MEKK2wt confirm=140;MEKK2mut confirm=17;MEKK3 confirm=103;ATG4B confirm=67*;PLA2 counter=40
Cc1ccc(CN2CCN(CC(=O)N3CCC4(CC3)OCCO4)C2=O)cc1 | 6 | 101 | 101 | 7 | -8 | -10 | nt
C=CCN1C(=O)/C(=C/c2cc(C)n(-c3ccccn3)c2C)C(=O)NC1=S | -2 | 61*[inhibitor] | 94 | 0 | -5 | 8 | nt | MEKK2wt confirm=96;MEKK2mut confirm=-2;MEKK3 confirm=100
CC/C(=N\NC(=O)c1ccccc1O)c1c(O)n(C2CCCCC2)c(=O)[nH]c1=O | 4 | 104 | 104 | 7 | -13 | 0 | nt
C=C[C@@H]1C[C@@]1(C)[C@@H](NP(=O)(c1ccccc1)c1ccccc1)c1ccccc1 | -5 | 92 | 89 | 48* | 10 | -13 | 48*
CCOc1ccc(N2C(=O)/C(=C\c3cccs3)C(=O)NC2=S)cc1 | -11 | 90 | 95 | -3 | -16 | 4 | nt
Cn1ncnc2c(=O)n(C)c(=O)nc1-2 | 5 | 104 | 105 | 44* | -60 | 86* | 54*
NCCCCCC(=O)OC1N=C(c2ccccc2Cl)c2cc(Br)ccc2NC1=O (stereo unspecified) | 6 | 110 | 98 | 59* | 22 | -3 | 46*
C#CCOc1ccc2c(c1)c(C(C)=O)c(C)n2Cc1ccccc1 | -5 | 95 | 98 | 5 | 9 | -7 | nt
O=C(c1ccc2c(c1)N(Cc1ccc(F)cc1)CCS2)N1CCC2(CC1)OCCO2 | -2 | 99 | 101 | 67* | 18 | -9 | 63*
COc1ccc2[nH]c(C)c(CCNCc3cc(OC)c4c(c3)OCO4)c2c1 | nt | nt | nt | 74* | 13 | -8 | 66*
SMILES | MEKK2 mut-MEK5 | MEKK2 WT-MEK5 | MEKK3 PB1 HTS | PREPL inh | UBC13 polyUb | ATG4B inhibitor | PREPL inh cf | others
CN1/C(=C\C=C2C(=O)NC(=S)NC2=O)C(C)(C)c2ccccc21 | -6 | 97 | 106 | nt | i | -6 | nt
CC(Cc1ccccc1)NC(=O)C(c1ccc(N)cc1)c1ccc(N)cc1 (stereo unspecified) | 2 | 102 | 105 | 50* | 5 | 3 | 33
O=P(C(=Nc1ccc(Cl)cc1)N1CCOCC1)(N1CCOCC1)N1CCOCC1 | 0 | 97 | 94 | 17 | -6 | 4 | nt
C[n+]1c(-c2ccccc2)c2cc(N)ccc2c2ccc(N)cc21 | 10 | 104 | 89 | 142* | -186 | 3 | 124*
CC(C)Nc1ccc(Nc2ccccc2)cc1 | nt | nt | nt | 77* | 3 | 1 | 55*
COc1cc(OC)c(OC)cc1CNCCc1cccc(F)c1 | 10 | 103 | 104 | 13 | 4 | -4 | nt
COc1ccc2c3c([nH]c2c1)C(C)NCC3 (stereo unspecified) | 48 | 1.0* | 94 | 67* | 6 | -16 | 4
O=C(c1ccc2c(c1)ncn2-c1ccc(F)cc1F)N1CCC2(CC1)OCCO2 | -1 | 100 | 103 | 6 | -26 | -16 | nt
Cc1ccc(CN2CCSc3ccc(C(=O)N4CCC5(CC4)OCCO5)cc32)cc1 | 3 | 99 | 99 | 82* | 15 | -9 | 74*
COc1cccc(NP(=O)(Oc2ccccc2)Oc2ccccc2)c1 | 12 | 111 | 102 | -6 | 12 | -8 | nt
